Results as given in PubChem BioAssay (NCI).
Where “and” joins values, the source holds several entries; their conditions need not be identical. Identical values can stand only once. The panel holds about 83,000 compounds, 20% with a hit somewhere; the sample as a whole holds those more often.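 In brief: 96-well plates, 48 h treatment, single concentration, percent growth endpoint.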 Calls of active or inactive are those of the source. How the source made its calls: active means growth percent below 10; inactive means the rest.

Columns and labels:
Test in all cases: NCI-60 one-dose screen, 48 h (100 = growth as untreated, 0 = no growth, -100 = all killed)
[1] = tested on: DU-145 prostate
[2] = tested on: K-562 leukemia
[3] = tested on: MALME-3M melanoma
[4] = tested on: MDA-MB-231 breast
[5] = tested on: RXF 393 renal
[6] = tested on: SF-268 CNS
[7] = tested on: SF-295 CNS
[8] = tested on: SF-539 CNS
[9] = tested on: UACC-257 melanoma
[10] = tested on: M14 melanoma; details: 10 µM unless noted
[11] = tested on: HCT-15 colon; details: 10 µM unless noted
[12] = tested on: HT29 colon
[13] = tested on: SNB-75 CNS
[14] = tested on: SNB-19 CNS
[15] = tested on: U251 CNS
[16] = tested on: PC-3 prostate
[17] = tested on: SK-MEL-5 melanoma; details: 10 µM unless noted
[18] = tested on: UACC-62 melanoma
[19] = tested on: LOX IMVI melanoma
[20] = tested on: SK-MEL-28 melanoma; details: 10 µM unless noted

Measured: growth

C/C(=N/OC(=O)N(C)C)c1ccc(Cl)c(Cl)c1
inactive: [1]; 10 µM unless noted 121% | [2]; 10 µM unless noted 120% | [3]; 10 µM unless noted 115% | [4]; 10 µM unless noted 105% | [5]; 10 µM unless noted 108% | [6]; 10 µM unless noted 105% | [7]; 10 µM unless noted 112% | [8]; 10 µM unless noted 114% | [9]; 10 µM unless noted 97.4% | [10] 113% | [11] 107% | [12]; 10 µM unless noted 95.2% | [13]; 10 µM unless noted 116% | [14]; 10 µM unless noted 99.4% | [15]; 10 µM unless noted 105% | [16]; 10 µM unless noted 93.7% | [17] 99.3% | [18]; 10 µM unless noted 97.8% | [19]; 10 µM unless noted 99.2%

O=C(NC1=NCC[Se]1)c1ccccc1O
inactive: [1]; 10 µM unless noted 61.1% | [2]; 10 µM unless noted 50.7% | [4]; 10 µM unless noted 69.3% | [5]; 10 µM unless noted 44% | [6]; 10 µM unless noted 43.3% | [7]; 10 µM unless noted 95.4% | [8]; 10 µM unless noted 52.9% | [9]; 10 µM unless noted 55.3% | [10] 42% | [11] 82% | [12]; 10 µM unless noted 92.1% | [13]; 10 µM unless noted 67.3% | [14]; 10 µM unless noted 68.5% | [15]; 10 µM unless noted 44% | [16]; 10 µM unless noted 54.9% | [17] 80.9% | [18]; 10 µM unless noted 76.2% | [19]; 10 µM unless noted 42.9% | [20] 61.3%
active: [3]; 10 µM unless noted -22.9%

O=C(O)CCCc1ccc(N(CCCl)CCCl)cc1
inactive: [1]; 10 µM 111% and 98.7% | [2]; 10 µM 103% and 58.3% | [2]; 75 µM 31.8% | [3]; 10 µM 98.7% and 88.9% | [3]; 75 µM 43% | [4]; 10 µM 99.4% and 104% | [4]; 75 µM 93.5% | [5]; 10 µM 106% and 87.8% | [5]; 75 µM 12% | [6]; 10 µM 87.6% and 69.9% | [6]; 75 µM 34% | [7]; 10 µM 100% and 78.8% | [7]; 75 µM 13.4% | [8]; 10 µM 87.8% and 72.3% | [9]; 10 µM 104% and 73.4% | [9]; 75 µM 28.9% | [10] 93.3% and 97.1% | [12]; 10 µM 85.7% and 74.5% | [12]; 75 µM 45.2% | [13]; 10 µM 88.9% and 90.1% | [14]; 10 µM 102% and 95.9% | [14]; 75 µM 32.9% | [15]; 10 µM 85.1% and 84% | [15]; 75 µM 30% | [16]; 10 µM 85.3% and 64.5% | [16]; 75 µM 45.3% | [18]; 10 µM 82.7% and 78.8% | [18]; 75 µM 28.6% | [19]; 10 µM 83.1% and 80.2% | [19]; 75 µM 26.7%
active: [1]; 75 µM -5.07% | [8]; 75 µM -40.7% | [13]; 75 µM 3.53%

CCCN1C(=O)NC(=O)C(CC)(N2C(=O)c3c(F)c(F)c(F)c(F)c3C2=O)C1=O (stereo unspecified)
active: [1]; 10 µM unless noted -98.9% | [2]; 10 µM unless noted -81.7% | [3]; 10 µM unless noted -71.1% | [4]; 10 µM unless noted -78.7% | [5]; 10 µM unless noted -95.1% | [6]; 10 µM unless noted -82.5% | [7]; 10 µM unless noted -68.6% | [8]; 10 µM unless noted -96.7% | [9]; 10 µM unless noted -83.3% | [10] -64.7% | [11] -51.8% | [12]; 10 µM unless noted -66.6% | [13]; 10 µM unless noted -52.1% | [14]; 10 µM unless noted -94.9% | [15]; 10 µM unless noted -48% | [16]; 10 µM unless noted -59.2% | [17] -91.7% | [18]; 10 µM unless noted -68.6% | [19]; 10 µM unless noted -55.9%

CCCC1CCCCC12C(=O)NC(=O)NC2=O (stereo unspecified)
inactive: [1]; 10 µM unless noted 104% and 109% | [2]; 10 µM unless noted 101% | [3]; 10 µM unless noted 86.4% and 112% | [4]; 10 µM unless noted 89.3% and 120% | [5]; 10 µM unless noted 104% and 110% | [6]; 10 µM unless noted 105% and 102% | [7]; 10 µM unless noted 95.5% and 108% | [8]; 10 µM unless noted 97.1% and 111% | [9]; 10 µM unless noted 103% and 94.1% | [10] 96.4% and 96.9% | [11] 94.3% and 106% | [12]; 10 µM unless noted 97.2% and 94.3% | [13]; 10 µM unless noted 100% and 87.2% | [14]; 10 µM unless noted 96.2% and 110% | [15]; 10 µM unless noted 97.8% and 102% | [16]; 10 µM unless noted 104% and 101% | [17] 95.5% and 103% | [18]; 10 µM unless noted 98.2% and 109% | [19]; 10 µM unless noted 97% and 97.1% | [20] 103% and 114%

Cc1nnc([S-])o1.[Au+].c1ccc([PH+](c2ccccc2)c2ccccc2)cc1
inactive: [1]; 10 µM unless noted 62.4% | [2]; 10 µM unless noted 12.8% | [3]; 10 µM unless noted 48.1% | [4]; 10 µM unless noted 61.4% | [6]; 10 µM unless noted 43.4% | [7]; 10 µM unless noted 92.1% | [8]; 10 µM unless noted 67.8% | [9]; 10 µM unless noted 27.9% | [10] 31.8% | [12]; 10 µM unless noted 61.1% | [13]; 10 µM unless noted 29.3% | [14]; 10 µM unless noted 29.2% | [15]; 10 µM unless noted 10.1% | [16]; 10 µM unless noted 57.7% | [17] 26.7% | [18]; 10 µM unless noted 21.3% | [19]; 10 µM unless noted 13.2% | [20] 32.8%
active: [5]; 10 µM unless noted -53.8% | [11] 8.98%
